From PubChem BioAssay (Tox21)
Inconclusive results are not listed. A call without a number means that no potency is given here. Activity calls are given as the source filed them. Calls come from the whole dose curve; as a rule, active = well fitted curve in the direction sought with a large enough effect in the repeat runs; inconclusive = weak or mixed curves; inactive = no such curve, though single readings can be large; an effect the other way counts as inactive or inconclusive.

Test system: not listed separately
Assay: qHTS assay to identify small molecule antagonists of the constitutive androstane receptor (CAR) signaling pathway - cell viability counter screen (AID 1224837); note: nearly all actives have a fitted effect of over 45% in size
Conditions: HepG2-CYP2B6-hCAR viability, CellTiter-Fluor, 23 h, co-treated with 50 nM CITCO; series mostly up to 92.4 µM
Outline: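 Counter screen run in HepG2-CYP2B6-hCAR cells: 4 hr settle, compound titration (15 concentrations) with 50 nM CITCO, 23 hr at 37 C/5% CO2, CellTiter-Fluor fluorescence.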

| SMILES | Potency |
| --- | --- |
| CCN(CC)c1nc(C)cc(OP(=S)(OC)OC)n1 | inactive |
| O=P(O)(Oc1ccccc1)Oc1ccccc1 | inactive |
| C#C[C@]1(O)C=C[C@H]2[C@@H]3CCC4=CC(=O)CC[C@@H]4[C@H]3CC[C@@]21CC | inactive |
| ClC(Cl)C(Cl)Cl | inactive |
| CC(CC(C#N)(c1ccccc1)c1ccccc1)N(C)C (stereo not drawn) | inactive |
| CN(C)CCc1ccc(O)cc1 | inactive |
| C(CCOCC1CO1)COCC1CO1 (stereo not drawn) | inactive |
| CCCCC(=O)Cl | inactive |
| CCCCOC(=O)c1ccccc1N | inactive |
| Cc1ncc(CNC(=O)N(CCCl)N=O)c(N)n1 | inactive |
| CCCCCCI | inactive |
| ClCCOCOCCCl | inactive |
| ClCC(Cl)Cl | inactive |
| CSc1nc(N=[N+]=[N-])nc(NC(C)C)n1 | inactive |
| O=C1OC(c2ccc(O)c(S(=O)(=O)O)c2)(c2ccc(O)c(S(=O)(=O)O)c2)c2c(Br)c(Br)c(Br)c(Br)c21 | inactive |
| Nc1c(Br)cc([N+](=O)[O-])cc1[N+](=O)[O-] | inactive |
| c1cc2c(c(N3CCNCC3)c1)OCCO2 | inactive |
| CCC(C)n1c(=O)[nH]c(C)c(Br)c1=O (stereo not drawn) | inactive |

| SMILES | Potency |
| --- | --- |
| COC(=O)c1c(C(F)F)nc(C(F)(F)F)c(C2=NCCS2)c1CC(C)C | inactive |
| C1CCC(C2CCCCC2)CC1 | inactive |
| Cc1nnc2n1-c1sc(CCC(=O)N3CCOCC3)cc1C(c1ccccc1Cl)=NC2 | inactive |
| c1coc(-c2nc3ccccc3[nH]2)c1 | inactive |
| Cc1ncsc1CCCl | inactive |
| CC1CCC(=O)O1 (stereo not drawn) | inactive |
| OCCSCSCCO | inactive |
| CCc1cc2c(s1)-n1c(C)nnc1CN=C2c1ccccc1Cl | inactive |
| OC(Cn1cncn1)(c1ccc(F)cc1)c1ccccc1F (stereo not drawn) | inactive |
| N#Cc1c(Cl)cccc1Cl | inactive |
| CNCC(=O)c1ccc(O)c(O)c1 | inactive |
| ClCC(Cl)(Cl)Cl | inactive |
| COc1ncc(F)c2nc(S(=O)(=O)Nc3c(F)cccc3F)nn12 | inactive |
| CCCCCCBr | inactive |
| O=C(CCCN1CCC(n2c(=O)[nH]c3ccccc32)CC1)c1ccc(F)cc1 | inactive |
| CC1(C(=O)Nc2ccc(O)c(Cl)c2Cl)CCCCC1 | inactive |
| C=CC1CC=CCC1 (stereo not drawn) | inactive |
| CCOC(=O)C1(c2ccccc2)CCN(CCc2ccc(N)cc2)CC1 | inactive |

Molecular target: Nuclear receptor subfamily 1 group I member 3 (Homo sapiens) (UniProt Q14994)
Assay: qHTS assay to identify small molecule antagonists of the constitutive androstane receptor (CAR) signaling pathway (AID 1224838);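 note: HepG2 cells stably expressing hCAR with CYP2B6 luciferase reporter stimulated by CITCO; nearly all actives have a fitted effect of over 40% in size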
Conditions: HepG2-CYP2B6-hCAR luciferase, CITCO-stimulated, 24 h; series mostly up to 92.4 µM
Outline: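 Cell line: HepG2 double-stable for hCAR and CYP2B6-2.2kb reporter. Agonist: CITCO, 50 nM final. Compounds: 15 concentrations, 24 h, 37 C. Detection: ONE-Glo luminescence.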

Nuclear receptor subfamily 1 group I member 3 (Homo sapiens), sequence (Q14994 whole entry, looked up): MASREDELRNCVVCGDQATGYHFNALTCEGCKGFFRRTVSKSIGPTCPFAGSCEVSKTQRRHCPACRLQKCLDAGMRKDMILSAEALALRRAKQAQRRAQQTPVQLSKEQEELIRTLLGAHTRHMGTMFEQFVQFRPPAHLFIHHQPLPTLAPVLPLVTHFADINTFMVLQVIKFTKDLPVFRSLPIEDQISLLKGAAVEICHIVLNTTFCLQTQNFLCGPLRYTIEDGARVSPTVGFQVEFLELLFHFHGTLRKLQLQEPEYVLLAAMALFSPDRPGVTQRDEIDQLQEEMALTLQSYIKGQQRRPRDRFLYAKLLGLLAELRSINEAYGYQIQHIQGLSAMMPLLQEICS

| SMILES | Potency |
| --- | --- |
| CCN(CC)c1nc(C)cc(OP(=S)(OC)OC)n1 | inactive |
| O=P(O)(Oc1ccccc1)Oc1ccccc1 | inactive |
| ClC(Cl)C(Cl)Cl | inactive |
| CC(CC(C#N)(c1ccccc1)c1ccccc1)N(C)C (stereo not drawn) | inactive |
| CN(C)CCc1ccc(O)cc1 | inactive |
| C(CCOCC1CO1)COCC1CO1 (stereo not drawn) | inactive |
| CCCCC(=O)Cl | inactive |
| CCCCCCI | inactive |
| ClCCOCOCCCl | inactive |
| ClCC(Cl)Cl | inactive |
| CSc1nc(N=[N+]=[N-])nc(NC(C)C)n1 | inactive |
| Nc1c(Br)cc([N+](=O)[O-])cc1[N+](=O)[O-] | inactive |
| CCC(C)n1c(=O)[nH]c(C)c(Br)c1=O (stereo not drawn) | inactive |
| COC(=O)c1c(C(F)F)nc(C(F)(F)F)c(C2=NCCS2)c1CC(C)C | inactive |
| C1CCC(C2CCCCC2)CC1 | inactive |
| Cc1nnc2n1-c1sc(CCC(=O)N3CCOCC3)cc1C(c1ccccc1Cl)=NC2 | inactive |
| c1coc(-c2nc3ccccc3[nH]2)c1 | inactive |
| OCCSCSCCO | inactive |
| N#Cc1c(Cl)cccc1Cl | inactive |
| CNCC(=O)c1ccc(O)c(O)c1 | inactive |
| ClCC(Cl)(Cl)Cl | inactive |
| COc1ncc(F)c2nc(S(=O)(=O)Nc3c(F)cccc3F)nn12 | inactive |
| CCCCCCBr | inactive |
| O=C(CCCN1CCC(n2c(=O)[nH]c3ccccc32)CC1)c1ccc(F)cc1 | inactive |
| C=CC1CC=CCC1 (stereo not drawn) | inactive |
| CCOC(=O)C1(c2ccccc2)CCN(CCc2ccc(N)cc2)CC1 | inactive |

Molecular target: Nuclear receptor subfamily 1 group I member 3 (Homo sapiens) (UniProt Q14994)
Assay: qHTS assay to identify small molecule agonists of the constitutive androstane receptor (CAR) signaling pathway (AID 1224839); note: nearly all actives have a fitted effect of over 15% in size; note: potency is the fitted concentration of half-maximal effect
Conditions: HepG2 hCAR CYP2B6-luciferase, agonist mode, 24 h; series mostly up to 92.4 µM
Outline: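 Using human hepatoma HepG2 cells engineered with hCAR and a CYP2B6-2.2kb reporter, 15-concentration compound series were incubated 24 h alongside PK11195 at 0.75 uM final, with luminescence quantified afterwards.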

| SMILES | Potency |
| --- | --- |
| CCN(CC)c1nc(C)cc(OP(=S)(OC)OC)n1 | 48.6 µM (active) |
| O=P(O)(Oc1ccccc1)Oc1ccccc1 | inactive |
| ClC(Cl)C(Cl)Cl | inactive |
| CC(CC(C#N)(c1ccccc1)c1ccccc1)N(C)C (stereo not drawn) | 27.2 µM (active) |
| CN(C)CCc1ccc(O)cc1 | inactive |
| C(CCOCC1CO1)COCC1CO1 (stereo not drawn) | inactive |
| CCCCC(=O)Cl | inactive |
| CCCCCCI | inactive |
| ClCCOCOCCCl | inactive |
| ClCC(Cl)Cl | inactive |
| CSc1nc(N=[N+]=[N-])nc(NC(C)C)n1 | 54.5 µM (active) |
| CCC(C)n1c(=O)[nH]c(C)c(Br)c1=O (stereo not drawn) | inactive |
| C1CCC(C2CCCCC2)CC1 | inactive |
| Cc1nnc2n1-c1sc(CCC(=O)N3CCOCC3)cc1C(c1ccccc1Cl)=NC2 | inactive |
| c1coc(-c2nc3ccccc3[nH]2)c1 | 7.7 µM (active) |
| OCCSCSCCO | inactive |
| CCc1cc2c(s1)-n1c(C)nnc1CN=C2c1ccccc1Cl | inactive |
| N#Cc1c(Cl)cccc1Cl | inactive |
| CNCC(=O)c1ccc(O)c(O)c1 | inactive |
| ClCC(Cl)(Cl)Cl | inactive |
| COc1ncc(F)c2nc(S(=O)(=O)Nc3c(F)cccc3F)nn12 | inactive |
| CCCCCCBr | inactive |
| O=C(CCCN1CCC(n2c(=O)[nH]c3ccccc32)CC1)c1ccc(F)cc1 | inactive |
| CC1(C(=O)Nc2ccc(O)c(Cl)c2Cl)CCCCC1 | inactive |
| C=CC1CC=CCC1 (stereo not drawn) | inactive |
| CCOC(=O)C1(c2ccccc2)CCN(CCc2ccc(N)cc2)CC1 | inactive |
